# Screens as filed in PubChem.
# The full list was thinned out, with hits kept by preference.
# Shiga inhibitor – blocks Shiga toxin action in Vero cells | actives 9.2% (n = 290,000) | Vero cells, Shiga toxin protein synthesis inhibition reporter | AID 2315 | inhibition, % at 38.7 µM; in the data active means inhibition mostly above about 28%, no sharp cut-off; inactive means mostly below about 43%; further: 0% is about no effect
# Sm TGR block – blocks Schistosoma mansoni thioredoxin glutathione reductase | Q962Y6 | purified TGR, DTNB reduction, TNB absorbance 405 nm | Potency, µM (titrated, usually from 114 µM), for inactives: top-dose activity change, negative = inhibition, hits mostly inhibitors | actives 3% (n = 360,000) | AID 485364; further: potency means the concentration at half of the fitted maximal effect; on the % scale 0 is the no-effect control and ±100 the full control effect; nearly all actives have a fitted effect of over 60% in size
#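 TGR 20 nM + NADPH 100 uM (dispensed conc.), cpd preinc 15 min RT; start with NADPH (500 uM addition) then DTNB (15 mM addition). Kinetic TNB absorbance, 405 nm filter. Four-parameter Hill fit across titration.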
# Giardia FBPA inh – inhibitors of Giardia lamblia fructose-1,6-bisphosphate aldolase; A8B2U2; purified Giardia FBPA; Potency, µM (highest dose often 59.6 µM), for inactives: at the top dose activity, negative = inhibition, hits mostly inhibitors; actives 0.71% (n = 290,000); AID 2451; further: potency means the concentration at half of the fitted maximal effect; on the % scale 0 is the no-effect control and ±100 the full control effect; nearly all actives have a fitted effect of over 55% in size
#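 40 nM FBPA preincubated 10 min at RT with compound (up to 57.5 uM final), then substrate plus GAPDH/TPI/NAD/arsenate coupling and diaphorase/resazurin added. Fluorescence read after 20 min at RT, 525/598 nm.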
# LmPK inhibitor – blocks Leishmania mexicana pyruvate kinase activity | Q27686 | purified LmPK, Kinase-Glo ATP luminescence, 1 h | Potency, µM (top dose mostly 57.5 µM), for the others: at the top dose activity change, negative = inhibition, most hits filed as inhibitors | actives 0.37% (n = 290,000) | AID 1721; further: potency means the concentration at half of the fitted maximal effect; on the % scale 0 is the no-effect control and ±100 the full control effect
# Target sequence (Q27686 whole entry, looked up): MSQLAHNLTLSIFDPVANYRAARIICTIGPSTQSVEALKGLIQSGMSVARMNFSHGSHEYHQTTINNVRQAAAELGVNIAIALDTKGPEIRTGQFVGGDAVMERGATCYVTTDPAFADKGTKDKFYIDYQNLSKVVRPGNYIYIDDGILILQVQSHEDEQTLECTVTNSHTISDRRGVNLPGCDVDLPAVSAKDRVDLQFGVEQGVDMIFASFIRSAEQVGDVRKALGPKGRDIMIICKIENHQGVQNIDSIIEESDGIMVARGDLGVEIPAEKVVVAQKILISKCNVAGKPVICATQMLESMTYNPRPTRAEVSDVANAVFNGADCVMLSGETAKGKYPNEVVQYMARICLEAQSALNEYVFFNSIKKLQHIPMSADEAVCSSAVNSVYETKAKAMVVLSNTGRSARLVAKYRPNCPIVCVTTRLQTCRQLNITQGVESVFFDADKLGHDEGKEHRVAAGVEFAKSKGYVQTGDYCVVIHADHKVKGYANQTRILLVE
#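 0.1 nM LmPK, 0.5 mM PEP, 0.1 mM ADP; 50 mM imidazole pH 7.2, 7 mM MgCl2, 50 mM KCl; 1 h RT. Kinase-Glo luminescence readout, normalized to no-enzyme (full inhibition) and uninhibited wells.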
# TbPYK inhibitor – inhibitors of Trypanosoma brucei pyruvate kinase; actives 0.12% (n = 410,000); AID 624173; Q57TT1; TbPYK enzyme, Kinase-Glo Plus ATP luminescence, 45 min; Potency, µM (doses to about 76.8 µM), inactives show at the top dose activity, negative = inhibition, usual class: inhibitors; further: potency means the concentration at half of the fitted maximal effect; on the % scale 0 is the no-effect control and ±100 the full control effect; nearly all actives have a fitted effect of over 50% in size
#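 Glycolytic pyruvate kinase of T. brucei was incubated with substrate, test compound and 130 uM ADP for 45 minutes at room temperature. Luminescent Kinase-Glo Plus signal was measured after 10 minutes.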
# Cycloheximide cs – counter-screen for Shiga toxin inhibitors: cycloheximide protein synthesis inhibition; max response, %; AID 2314; actives 12% (n = 300,000); cell reporter, cycloheximide protein synthesis inhibition counterscreen; in the data active means max response mostly above about 13%, no sharp cut-off; inactive means mostly below about 14%; further: read at 38.3 µM for the half of the compounds with a filed dose; 0% is about no effect
# An asterisk follows results filed as active; ? = inconclusive; · = no result given; [ ] = another dose, or the depositor's remark. Unless noted, the call rests on the fitted dose curve; in most records, active means well fitted curve in the direction sought with a large enough effect; inconclusive means small, poorly fitted or top-dose-only effect, or another doubt; inactive means no such curve, though single readings can be large; an effect the other way counts as inactive or inconclusive.
SMILES,Shiga inhibitor,Sm TGR block,Giardia FBPA inh,LmPK inhibitor,TbPYK inhibitor,Cycloheximide cs
CCN(CC)C(=O)Cn1cc(C(=O)C(=O)Nc2ccc3c(c2)OCO3)c2ccccc21,·,·,·,·,-8%,·
O=C1c2ccccc2NC(c2ccc(O)cc2)N1/N=C/c1ccc(O)cc1 (stereo not drawn),43*,-13%,-16%,1%,4%,19*
CCSc1nc2ccc(OC)cc2cc1C#N,20,-4%,-1%,-2%,0%,-1
CCC(C)NC(=O)c1cc(-c2ccc(OC)cc2)on1 (stereo not drawn),66*,-1%,0%,-10%,0%,29*
O=C(O)Cc1cc(I)c(Oc2cc(I)c(O)c(I)c2)c(I)c1,·,·,-2%,·,·,·
Cc1ccc(N2C(=O)CC(Nc3ccccc3)C2=O)cc1 (stereo not drawn),-13,-20%,0%,7%,-1%,1
Cc1nn2c(=O)cc(CSc3nc4ccccc4[nH]3)nc2s1,39,-2%,9%,2%,-2%,22*
CCCCOC(=O)Nc1ccc(C(=O)OCCC)cc1,134*,-13%,-2%,-4%,-9%,29*
CC(Cc1ccccn1)NC(=O)CCc1nnc(C2CCCCC2)o1 (stereo not drawn),15,-2%,1%,0%,2%,11*
CC(=O)OCC(=O)Nc1cc(C#N)cc(NC(=O)COC(C)=O)c1Cl,·,·,·,·,2%,·
O=C(COc1ccc(F)cc1)NCCc1nc2ccccc2[nH]1,-7,-1%,·,·,4%,-2
Cc1cc(C)n2c(SCC(C)C)nnc2n1,17,1%,2%,6%,16%,3
CN(C)c1ccc(/C=N/n2c(COc3ccccc3)n[nH]c2=S)cc1,2,6%,24%,-11%,?,4
CCOc1cc(/C=C2/COc3ccccc3C2=O)ccc1OCC(=O)N(C)C,-6,32µM*,-2%,1%,-3%,22
C=CCc1ccccc1OCC(O)CN1CCN(C(=O)OCC)CC1 (stereo not drawn),22,40µM*,-8%[12.9 µM],1%,-7%,7
COc1ccc(C2=NN(C(=O)CN3CCCCC3)C(c3ccc(C)cc3)C2)cc1 (stereo not drawn),-13,-4%,3%,0%,2%,-4
COc1ccccc1OCC(=O)NC1CCCCCCC1,·,·,·,·,9%,·
Cn1c2ccccc2c2cc(/C=N/NC(=O)c3ccc(O)cc3O)ccc21,72*,6%,-11%,-3%,-6%,32*
O=C(CSc1nnc2ccc(-c3ccco3)nn12)Nc1ccccc1F,·,11µM*,·,·,0%,·
Fc1ccc(C2CCCN2Cc2nc(Cc3ccccc3F)no2)cc1 (stereo not drawn),19,-2%[57.1 µM],1%,-2%,-2%,13*
O=C(COC(=O)c1ccco1)Nc1ccc2c(c1)OCCO2,79*,2%,4%,-14%,4%,56*
O=C(CN1CCOCC1)Nc1ccc2c(c1)CCC2,34,13%,0%,0%,-4%,17*
COc1cc(/C=C(/C#N)c2nc3ccccc3[nH]2)ccc1OCc1ccc(C(=O)O)o1,50,-4%,·,14%,2%,10
c1ccc(COc2ccc(-c3csnn3)cc2)cc1,60*,-3%,1%,-17%,-7%,60*
COc1ccc(C2Nc3ccccc3C(=O)N2c2ccc(C)cc2)cc1Cn1nc(C)c([N+](=O)[O-])c1C (stereo not drawn),119,-23%,-1%,5%,-13%,47*
SMILES,Shiga inhibitor,Sm TGR block,Giardia FBPA inh,LmPK inhibitor,TbPYK inhibitor,Cycloheximide cs
COc1ccc(C(=O)c2cc3cccc(OC)c3o2)cc1,98*,16%,-8%,?,-5%,41*
CCCCS(=O)(=O)c1oc(-c2cccs2)nc1S(=O)(=O)c1ccc(F)cc1,·,1.6µM*,·,·,1%,·
COc1ccc(N2C(=O)c3ccccc3NC2c2ccc(OC)c(Cn3nnc4ccccc43)c2)cc1 (stereo not drawn),31,2%,-7%,-2%,6%,21*
COc1ccc(-c2cc(-c3ccccc3)nc(NN)n2)cc1OC,35,9%,?,-10%,-12%,17*
CCOc1ccc(-c2cn3c(n2)sc2cc(C(=O)NC4CCCc5ccccc54)ccc23)cc1 (stereo not drawn),·,10%,·,·,1%,·
CCOC(=O)[C@H]1[C@H]2COc3ccccc3[C@@H]2N2C(=O)c3c(C)cc(C)cc3NC(=O)[C@@]12C,·,-4%,·,·,2%,·
Cc1ccc(S(=O)(=O)N(C(=O)c2ccncc2)c2ccc(OC(=O)c3ccncc3)cc2)cc1,-4,-18%,0%,-3%,-4%,-5
Cc1nc(C(F)(F)F)ccc1C(=O)NCC(O)c1ccccc1 (stereo not drawn),71*,0%,12%,5%,-24%,45*
C=CCn1c(SCC(=O)NCCOC)nnc1-c1cc2c(s1)CCC(CC)C2 (stereo not drawn),-70,-3%,-2%,-2%,-5%,15*
CCOc1ccc(CN(C)CC(=O)Nc2ccccc2C(=O)NC2CC2)cc1,·,0%,·,·,-13%,·
N=C1C=CC=C2C1=NC1(CCCCC1)N2O,-8,20µM*,?,-16%,-18%,-1
COc1cc2c(cc1NC(=O)CCCN1C(=O)CCC1=O)oc1ccccc12,79*,-15%,-1%,7%,-4%,36*
O=C(OCC(=O)N1CCN(c2ccccc2)CC1)C1CCCN1S(=O)(=O)c1ccc(Cl)cc1 (stereo not drawn),·,2%,·,·,-6%,·
O=C(NN=Cc1c[nH]c2ccccc12)NN=Cc1c[nH]c2ccccc12,·,·,·,·,7%,·
O=[N+]([O-])c1cc(S(=O)(=O)N2CCCCC2)ccc1NCCN1CCOCC1,3,-5%,7%,20%,1%,-4
c1ccc(Cc2nnc(-c3ccccc3)o2)cc1,-37,5%,10%,-3%,-4%,-6
Cc1cc(C)n(CCC(=O)Nc2ccc(Cl)cc2)n1,·,6%,·,·,-4%,·
CCN1C[C@@]2(COC)CCC(OC)[C@]34C5C[C@]6(O)[C@@H](OC)C[C@](OC(C)=O)(C([C@H](OC)C23)[C@H]14)C5[C@H]6OC(=O)c1ccc(OC)cc1 (stereo partly drawn),23*,·,1%,·,·,21*
CC1C(=O)N2CCCc3cc(S(=O)(=O)N4CCN(c5cccc(Cl)c5)CC4)cc1c32 (stereo not drawn),·,-1%,·,·,7%,·
CC(=O)c1c2c3c(cccc3n(C)c1=O)C(=O)c1ccccc1-2,-20,8.9µM*,0%,3%,-3%,1
CCc1ccc(NC(=O)c2sc3nc(C)c(Cl)c(C)c3c2NC(=O)c2ccccc2)cc1,·,5%,·,·,6%,·
CN(C)c1ccc(CC(=O)c2nc3ccccc3s2)cc1,44*,40µM*,-5%,-4%,-12%,67*
C[C@@H]1CC[C@H]2C(=O)N3[C@@H](CC[C@@H](C)[C@@H]3c3ccc(Br)cc3)C(=O)N2[C@@H]1c1ccc(Br)cc1,·,·,3%[12.9 µM],·,·,·
COc1ccccc1-c1nnc(SCC(=O)Nc2oc(C)c3c(C)n[nH]c(=O)c23)n1C,·,19%,·,·,-22%,·
Cc1ccnc(NC(=O)CNC(=O)c2ccc(C)s2)c1,·,-1%,·,·,-10%,·
